Assay results from PubChem BioAssay (Tox21).
“And” between values parts separate entries of the source, which are not always exact repeats. Equal values may be shown once. Records with an inconclusive call do not appear. Where a call stands in place of a potency, no number is given. Where a structure was tested more than once in an assay, its records may differ in their call. The source made the active and inactive calls. Unless noted, calls come from the whole dose curve; as a rule, active = well fitted curve in the direction sought with a large enough effect in the repeat runs; inconclusive = weak or mixed curves; inactive = no such curve, though single readings can be large; an effect the other way counts as inactive or inconclusive.

Assays:
[1] = Caspase-3/7 induction in HepG2 cells by small molecules, qHTS assay (AID 1346978); note: nearly all actives have a fitted effect of over 15% in size
In short: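 Wild-type HepG2 cells, 2,000/well, settled 5 hr at 37 C and 5% CO2, then compound-treated for 17 hr; caspase-3/7 activity read by luminescent Caspase-Glo 3/7 after 30 min at room temperature.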

[2] = Caspase-3/7 induction in CHO-K1 cells by small molecules, qHTS cell viability counter screen (AID 1346979); note: nearly all actives have a fitted effect of over 35% in size
In short: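 In the same wells as the caspase read, viability of compound-treated wild-type CHO-K1 cells was assessed using CellTiter-Fluor, added after 16hr at 37C and measured by fluorescence following 1hr further incubation.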

[3] = Caspase-3/7 induction in CHO-K1 cells by small molecules, qHTS assay (AID 1346980); note: nearly all actives have a fitted effect of over 15% in size
In short: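 Wild-type CHO-K1 cells exposed to compounds for 17hr at 37 C, 5% CO2. Caspase-3/7 activity then measured by Caspase-Glo 3/7 luminescence after 30min at room temperature.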

[4] = Caspase-3/7 induction in HepG2 cells by small molecules, qHTS cell viability counter screen (AID 1346981); note: series mostly up to about 92 µM; nearly all actives have a fitted effect of over 30% in size
In short: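 CellTiter-Fluor fluorescence measured viability in the same wells used for Caspase-Glo 3/7. HepG2 (wild type) at 2,000 cells/well were pre-incubated 5 hr, dosed, and given reagent at 16 hr, with 1 hr further at 37C.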

[5] = target: Nuclear receptor subfamily 1 group I member 2 (Homo sapiens) (UniProt O75469); assay: Human pregnane X receptor (PXR) small molecule agonists, qHTS assay (AID 1346982); note: nearly all actives have a fitted effect of over 35% in size; note: potency is the fitted concentration of half-maximal effect
Sequence of Nuclear receptor subfamily 1 group I member 2 (Homo sapiens) (O75469 whole entry, looked up): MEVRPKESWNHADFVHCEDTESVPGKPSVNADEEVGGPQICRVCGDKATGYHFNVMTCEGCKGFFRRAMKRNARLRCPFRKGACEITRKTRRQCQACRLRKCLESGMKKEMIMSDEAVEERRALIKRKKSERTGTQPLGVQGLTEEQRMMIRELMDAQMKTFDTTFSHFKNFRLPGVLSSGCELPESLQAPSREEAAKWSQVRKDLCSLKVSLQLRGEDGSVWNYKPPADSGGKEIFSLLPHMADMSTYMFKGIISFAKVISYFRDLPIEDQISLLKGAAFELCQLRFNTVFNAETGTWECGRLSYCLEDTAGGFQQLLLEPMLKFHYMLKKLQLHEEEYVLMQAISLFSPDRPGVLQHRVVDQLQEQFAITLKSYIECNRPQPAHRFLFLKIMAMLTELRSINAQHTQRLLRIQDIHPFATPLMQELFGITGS
In short: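 Agonist mode: luminescence from ONE-Glo after 24 h compound exposure at 37C in HepG2 cells carrying hPXR-responsive CYP3A4 luciferase, plated in charcoal-stripped serum medium 5 h beforehand.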

[6] = target: Acetylcholinesterase (Homo sapiens) (UniProt P22303); assay: Acetylcholinesterase (AChE) small molecule antagonists: colormetric cell-based qHTS assay (AID 1347395; calls by dose curve; note: nearly all actives have a fitted effect of over 30% in size; note: potency is the fitted concentration of half-maximal effect)
Sequence of Acetylcholinesterase (Homo sapiens) (P22303 whole entry, looked up): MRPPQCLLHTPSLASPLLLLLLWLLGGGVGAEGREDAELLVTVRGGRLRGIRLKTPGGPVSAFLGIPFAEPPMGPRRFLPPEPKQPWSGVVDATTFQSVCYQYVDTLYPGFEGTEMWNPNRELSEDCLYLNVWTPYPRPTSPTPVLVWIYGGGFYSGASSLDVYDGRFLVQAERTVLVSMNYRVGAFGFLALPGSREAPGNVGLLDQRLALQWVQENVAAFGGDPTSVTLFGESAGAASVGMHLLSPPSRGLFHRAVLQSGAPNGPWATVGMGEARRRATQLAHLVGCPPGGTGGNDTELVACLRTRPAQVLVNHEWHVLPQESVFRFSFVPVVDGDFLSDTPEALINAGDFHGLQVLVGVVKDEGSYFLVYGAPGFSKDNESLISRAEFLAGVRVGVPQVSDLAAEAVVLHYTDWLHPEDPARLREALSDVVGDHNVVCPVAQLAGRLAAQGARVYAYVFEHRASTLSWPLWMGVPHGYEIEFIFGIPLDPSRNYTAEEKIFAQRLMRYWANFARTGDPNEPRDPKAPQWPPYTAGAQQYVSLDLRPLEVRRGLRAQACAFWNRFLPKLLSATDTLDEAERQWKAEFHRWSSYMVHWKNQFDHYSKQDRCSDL
In short: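 Endogenous AChE of human neuroblastoma SH-SY5Y cells was measured with an Ellman-type DTNB/acetylthiocholine mix. Compound pretreatment lasted 30 min at 37 C; substrate reaction ran 90 min at 37 C.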

[7] = target: Acetylcholinesterase (Homo sapiens) (UniProt P22303); assay: Acetylcholinesterase (AChE) small molecule antagonists: enzyme-based qHTS assay (AID 1347397; calls by dose curve; note: nearly all actives have a fitted effect of over 55% in size; note: potency is the fitted concentration of half-maximal effect); settings: Potency: AChE enzyme activity inhibition
In short: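 Colorimetric DTNB read-out of thiocholine released from acetylthiocholine by recombinant human AChE (50 mU/mL as dispensed). Compounds were preincubated 30 min at RT before substrate/DTNB addition, with a 10 min RT reaction.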

[8] = target: Acetylcholinesterase (Homo sapiens) (UniProt P22303); assay: Acetylcholinesterase (AChE) small molecule antagonists: fluorescence cell-based qHTS assay (AID 1347398; calls by dose curve; note: nearly all actives have a fitted effect of over 50% in size; note: potency is the fitted concentration of half-maximal effect); settings: Potency: AChE activity
In short: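 SH-SY5Y, 2,000 cells/well, attached overnight; cmpd 30 min 37 C; acetylthiocholine/Thiolite Green cocktail 40 min RT; fluorescence Ex/Em 490/520 nm.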

[9] = target: Acetylcholinesterase (Homo sapiens) (UniProt P22303); assay: Acetylcholinesterase (AChE) small molecule antagonists: enzyme-based qHTS assay with human liver microsomes (AID 1347399; calls by dose curve; note: nearly all actives have a fitted effect of over 60% in size); settings: Potency: qHTS inhibition
In short: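 Recombinant human AChE (50 mU/mL in the enzyme mix) and human liver microsomes (0.25 mg/mL final) were preincubated with compound and NADPH (0.25 mg/mL final) for 30 min at 37 C. Acetylthiocholine/DTNB was then added; thiocholine was read colorimetrically after 10 min at room temperature.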

[10] = target: Cytochrome P450 2D6 (Homo sapiens) (UniProt P10635); assay: Cytochrome P450 Family 2 Subfamily D Member 6 (CYP2D6) small molecule antagonists: luciferase reporter qHTS assay (AID 1671196); note: nearly all actives have a fitted effect of over 50% in size; note: potency is the fitted concentration of half-maximal effect
Sequence of Cytochrome P450 2D6 (Homo sapiens) (P10635 whole entry, looked up): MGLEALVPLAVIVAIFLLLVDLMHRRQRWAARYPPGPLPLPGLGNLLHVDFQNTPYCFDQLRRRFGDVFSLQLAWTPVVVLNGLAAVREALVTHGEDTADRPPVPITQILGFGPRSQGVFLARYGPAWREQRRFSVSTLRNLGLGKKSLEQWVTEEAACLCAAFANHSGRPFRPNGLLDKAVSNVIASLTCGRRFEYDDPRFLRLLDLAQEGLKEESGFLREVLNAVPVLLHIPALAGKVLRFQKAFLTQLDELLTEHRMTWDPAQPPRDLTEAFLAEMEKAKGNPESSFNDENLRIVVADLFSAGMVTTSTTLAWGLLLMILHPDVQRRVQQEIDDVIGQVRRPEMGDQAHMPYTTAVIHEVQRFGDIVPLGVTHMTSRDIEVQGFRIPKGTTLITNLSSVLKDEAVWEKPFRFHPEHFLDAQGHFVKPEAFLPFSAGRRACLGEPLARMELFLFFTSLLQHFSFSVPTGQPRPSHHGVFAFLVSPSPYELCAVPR
In short: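 CYP2D6 activity was followed as luminescence from its luciferin product after a 1 h NADPH-driven reaction at room temperature. Enzyme-substrate mix and compound were pre-incubated for 10 min, and the signal was read 20 min after adding detection reagent.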

[11] = target: Cytochrome P450 2C19 (Homo sapiens) (UniProt P33261); assay: Cytochrome P450 Family 2 Subfamily C Member 19 (CYP2C19) small molecule antagonists: luciferase reporter qHTS assay (AID 1671197); note: nearly all actives have a fitted effect of over 65% in size; note: potency is the fitted concentration of half-maximal effect
In short: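 P450-Glo CYP2C19 system: enzyme-substrate mix with compound 10 min at room temperature, then NADPH regeneration solution, 1 h at 37C. Proluciferin-to-luciferin conversion detected by luminescence after 20 min with detection reagent; ketoconazole as positive control.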

[12] = target: Cytochrome P450 2C9 (Homo sapiens) (UniProt P11712); assay: Cytochrome P450 Family 2 Subfamily C Member 9 (CYP2C9) small molecule antagonists: luciferase reporter qHTS assay (AID 1671198); note: nearly all actives have a fitted effect of over 50% in size; note: potency is the fitted concentration of half-maximal effect
Sequence of Cytochrome P450 2C9 (Homo sapiens) (P11712 whole entry, looked up): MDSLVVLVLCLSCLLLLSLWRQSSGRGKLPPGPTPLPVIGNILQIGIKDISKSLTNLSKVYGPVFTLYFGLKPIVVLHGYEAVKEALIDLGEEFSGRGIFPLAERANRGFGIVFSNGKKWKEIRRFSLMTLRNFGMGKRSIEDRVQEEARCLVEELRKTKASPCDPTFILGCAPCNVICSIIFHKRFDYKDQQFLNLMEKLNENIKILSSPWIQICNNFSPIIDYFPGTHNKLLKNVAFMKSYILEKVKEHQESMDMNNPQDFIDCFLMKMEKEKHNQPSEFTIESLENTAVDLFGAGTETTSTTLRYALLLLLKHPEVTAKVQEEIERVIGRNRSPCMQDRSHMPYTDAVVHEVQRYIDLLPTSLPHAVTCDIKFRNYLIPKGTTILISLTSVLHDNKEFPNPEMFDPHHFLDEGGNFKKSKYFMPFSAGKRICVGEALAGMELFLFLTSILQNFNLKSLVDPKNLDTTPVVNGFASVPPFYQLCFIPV
In short: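 P450-Glo proluciferin substrate with CYP2C9 enzyme; 10 min RT preincubation, then NADPH regeneration 1 h at 37C; luciferin detection reagent 20 min RT, luminescence in relative luminescence units.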

[13] = target: Cytochrome P450 1A2 (Homo sapiens) (UniProt P05177); assay: Cytochrome P450 Family 1 Subfamily A Member 2 (CYP1A2) small molecule antagonists: luciferase reporter qHTS assay (AID 1671199); note: nearly all actives have a fitted effect of over 50% in size; note: potency is the fitted concentration of half-maximal effect
Sequence of Cytochrome P450 1A2 (Homo sapiens) (P05177 whole entry, looked up): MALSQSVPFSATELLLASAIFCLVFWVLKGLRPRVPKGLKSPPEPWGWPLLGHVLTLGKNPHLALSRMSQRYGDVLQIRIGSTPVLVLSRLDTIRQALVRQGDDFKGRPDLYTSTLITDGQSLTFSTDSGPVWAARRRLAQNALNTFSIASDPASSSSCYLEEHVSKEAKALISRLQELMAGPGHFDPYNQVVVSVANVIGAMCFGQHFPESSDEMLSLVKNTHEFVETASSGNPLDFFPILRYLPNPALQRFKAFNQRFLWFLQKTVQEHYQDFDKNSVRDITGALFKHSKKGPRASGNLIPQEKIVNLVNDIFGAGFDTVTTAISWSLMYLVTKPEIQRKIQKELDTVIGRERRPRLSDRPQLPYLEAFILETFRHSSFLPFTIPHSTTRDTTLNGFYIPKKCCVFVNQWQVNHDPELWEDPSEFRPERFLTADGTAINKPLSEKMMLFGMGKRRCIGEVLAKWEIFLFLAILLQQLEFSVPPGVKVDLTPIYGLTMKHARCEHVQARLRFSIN
In short: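 Luminescence from luciferin formed by CYP1A2 from a proluciferin substrate, read 20 min after detection reagent. Compound was pre-incubated 10 min with enzyme-substrate, and reaction started with NADPH regeneration solution for 1 h at room temperature; furafylline control.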

[14] = target: Voltage-gated inwardly rectifying potassium channel KCNH2 (Homo sapiens) (UniProt Q12809); assay: Human Ether-a-go-go-Related Gene (hERG) channel small molecule antagonists: fluorescence cell-based qHTS assay (AID 1671200); note: nearly all actives have a fitted effect of over 50% in size; note: potency is the fitted concentration of half-maximal effect
Sequence of Voltage-gated inwardly rectifying potassium channel KCNH2 (Homo sapiens) (Q12809 whole entry, looked up): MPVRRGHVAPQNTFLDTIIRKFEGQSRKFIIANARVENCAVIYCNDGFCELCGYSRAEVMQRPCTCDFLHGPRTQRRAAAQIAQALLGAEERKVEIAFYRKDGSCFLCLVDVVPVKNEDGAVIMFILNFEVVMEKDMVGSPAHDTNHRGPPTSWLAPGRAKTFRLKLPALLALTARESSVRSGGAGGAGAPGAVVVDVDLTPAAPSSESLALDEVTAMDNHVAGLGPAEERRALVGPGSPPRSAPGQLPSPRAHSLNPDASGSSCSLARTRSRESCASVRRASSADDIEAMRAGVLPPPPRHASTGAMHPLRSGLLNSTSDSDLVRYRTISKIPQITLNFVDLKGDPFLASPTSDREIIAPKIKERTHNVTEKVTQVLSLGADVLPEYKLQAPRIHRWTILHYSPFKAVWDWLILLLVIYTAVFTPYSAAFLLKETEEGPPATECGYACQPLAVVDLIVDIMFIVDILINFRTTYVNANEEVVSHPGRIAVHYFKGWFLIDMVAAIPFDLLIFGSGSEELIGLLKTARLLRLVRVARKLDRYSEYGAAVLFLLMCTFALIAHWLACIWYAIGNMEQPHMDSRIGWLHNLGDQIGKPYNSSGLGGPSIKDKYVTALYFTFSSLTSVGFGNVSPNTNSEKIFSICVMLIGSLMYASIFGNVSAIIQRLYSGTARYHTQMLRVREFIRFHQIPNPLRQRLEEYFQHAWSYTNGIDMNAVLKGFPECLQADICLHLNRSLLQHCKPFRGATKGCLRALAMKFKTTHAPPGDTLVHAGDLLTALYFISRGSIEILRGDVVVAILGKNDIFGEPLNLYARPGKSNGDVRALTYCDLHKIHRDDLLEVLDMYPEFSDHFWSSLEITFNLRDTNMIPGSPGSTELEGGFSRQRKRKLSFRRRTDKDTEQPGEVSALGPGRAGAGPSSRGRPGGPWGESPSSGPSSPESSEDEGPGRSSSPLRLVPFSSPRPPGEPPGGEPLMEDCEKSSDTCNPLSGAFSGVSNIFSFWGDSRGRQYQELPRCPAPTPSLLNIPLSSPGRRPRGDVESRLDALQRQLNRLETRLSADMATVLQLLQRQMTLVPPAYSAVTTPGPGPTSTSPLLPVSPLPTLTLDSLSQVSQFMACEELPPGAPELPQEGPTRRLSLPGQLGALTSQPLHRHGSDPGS
In short: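 Quantitative HTS in hERG-U2OS cells: thallium entry through the channel reports activity, read as continuous 480/540 nm fluorescence over 2 min after stimulus addition.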

[15] = target: Cytochrome P450 3A4 (Homo sapiens) (UniProt P08684); assay: Cytochrome P450 Family 3 Subfamily A Member 4 (CYP3A4) small molecule antagonists: luciferase reporter qHTS assay (AID 1671201)
Sequence of Cytochrome P450 3A4 (Homo sapiens) (P08684 whole entry, looked up): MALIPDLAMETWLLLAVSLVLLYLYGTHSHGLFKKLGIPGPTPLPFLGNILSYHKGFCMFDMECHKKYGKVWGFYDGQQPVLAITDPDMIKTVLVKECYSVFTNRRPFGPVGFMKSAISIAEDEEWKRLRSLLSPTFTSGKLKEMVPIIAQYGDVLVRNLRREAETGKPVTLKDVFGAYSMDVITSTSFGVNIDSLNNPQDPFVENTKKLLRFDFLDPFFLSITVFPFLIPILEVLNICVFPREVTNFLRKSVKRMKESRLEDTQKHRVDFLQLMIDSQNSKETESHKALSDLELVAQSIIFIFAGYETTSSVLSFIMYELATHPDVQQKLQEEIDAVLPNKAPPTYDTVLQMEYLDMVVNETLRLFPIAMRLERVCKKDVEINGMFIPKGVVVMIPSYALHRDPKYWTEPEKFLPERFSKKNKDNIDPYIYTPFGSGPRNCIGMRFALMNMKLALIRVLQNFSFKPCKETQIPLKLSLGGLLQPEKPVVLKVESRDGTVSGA
In short: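 Inhibition of CYP3A4 is measured as loss of light: the enzyme converts a proluciferin substrate to luciferin, detected luminescently. Reaction ran 1 h at room temperature with NADPH regeneration after a 10 min compound preincubation.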

[16] = target: Nuclear receptor subfamily 1 group I member 2 (Rattus norvegicus) (UniProt Q9R1A7); assay: Rat pregnane X receptor (rPXR) activation by small molecules, qHTS assay (AID 1346983); settings: rPXR luciferase reporter cells, One-Glo luminescence, 24 h; stronger effect = higher value; note: nearly all actives have a fitted effect of over 20% in size
Sequence of Nuclear receptor subfamily 1 group I member 2 (Rattus norvegicus) (Q9R1A7 whole entry, looked up): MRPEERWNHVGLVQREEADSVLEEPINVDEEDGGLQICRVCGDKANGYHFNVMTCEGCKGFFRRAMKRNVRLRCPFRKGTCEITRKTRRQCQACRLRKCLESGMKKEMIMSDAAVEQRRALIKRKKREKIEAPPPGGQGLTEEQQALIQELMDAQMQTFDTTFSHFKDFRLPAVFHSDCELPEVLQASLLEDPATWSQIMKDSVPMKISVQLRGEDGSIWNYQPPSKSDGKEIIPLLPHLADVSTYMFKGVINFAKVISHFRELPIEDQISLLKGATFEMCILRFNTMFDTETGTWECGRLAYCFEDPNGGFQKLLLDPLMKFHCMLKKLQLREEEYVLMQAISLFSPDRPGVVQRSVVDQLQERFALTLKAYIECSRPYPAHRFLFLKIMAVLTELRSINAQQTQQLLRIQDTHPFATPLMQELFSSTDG
In short: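 Cell-based rPXR activation assay: rPXR cells, 2,000 per well, rested 5hr at 37 C, then exposed to compounds in DMSO for 24 hr at 37 C. Luciferase activity read by One-Glo luminescence after 30 min at room temperature.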

[17] = target: Nuclear receptor subfamily 1 group I member 2 (Homo sapiens) (UniProt O75469); assay: CYP3A4 induction through human pregnane X receptor (PXR) by small molecules, qHTS assay (AID 1346984); note: nearly all actives have a fitted effect of over 40% in size
In short: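 Read-out is luminescence after One-Glo addition, following a 3 hr, 37C incubation with Luciferin-IPA CYP3A4 substrate (3uM final). Before that, compounds were on DPX-2 cells (HepG2 co-transfected with PXR element plus CYP3A4-promoter luciferase) for 24 hr at 37C.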

[18] = target: Nuclear receptor subfamily 1 group I member 2 (Homo sapiens) (UniProt O75469); assay: Human pregnane X receptor (PXR) activation by small molecules, qHTS assay (AID 1346985); note: nearly all actives have a fitted effect of over 40% in size
In short: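 DPX-2 cells (HepG2 co-transfected with a PXR response element and a CYP3A4-promoter luciferase construct) were seeded at 2,000 per well, rested 5 hr at 37C, then exposed to DMSO-dissolved compounds for 24 hr. Activation was read as luciferase luminescence.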

SMILES	Potency [1]	Potency [2]	Potency [3]	Potency [4]	Potency [5]	Potency [6]	Potency [7]	Potency [8]	Potency [9]	Potency [10]	Potency [11]	Potency [12]	Potency [13]	Potency [14]	Potency [15]	max activation [16]	outcome [17]	outcome [18]
CC(C)(OOC(C)(C)c1ccccc1)c1ccccc1	inactive	inactive	inactive	inactive	inactive	inactive	inactive	inactive	inactive	35.1 µM (active) and inactive	35.1 µM (active) and 6.33 µM (active)	31.3 µM (active) and 31.7 µM (active)	inactive	inactive	inactive			
CCN(N=O)C(N)=O	inactive	inactive	inactive	inactive	inactive	inactive	inactive	inactive	inactive	inactive	69.7 µM (active) and inactive	inactive	inactive	inactive	inactive			
CC(C)C(=O)OCC(C)(C)C(OC(=O)C(C)C)C(C)C (stereo not drawn)	inactive	inactive	inactive	inactive	inactive	inactive	inactive		inactive	32 µM (active) and inactive	inactive	inactive	inactive	inactive	inactive			
c1ccc(NNc2ccccc2)cc1	inactive	inactive	inactive	inactive	inactive and 48.6 µM (active)	inactive	inactive			inactive	inactive	71.7 µM (active) and inactive	32 µM (active) and 12.6 µM (active)	inactive	inactive			
O=c1oc2ccccc2c(O)c1C(CC(O)c1ccc(-c2ccc(Br)cc2)cc1)c1ccccc1 (stereo not drawn)	inactive	inactive	inactive	inactive	inactive	inactive	inactive			inactive		3.37 µM (active) and 3.47 µM (active)	inactive	inactive		-5.73% (inactive)	inactive	inactive
c1ccc(P(c2ccccc2)c2ccccc2)cc1	inactive	inactive	inactive	inactive	55.5 µM (active) and 30.6 µM (active)	inactive	inactive				10.2 µM (active) and 7.1 µM (active)	12.9 µM (active) and 7.96 µM (active)	inactive		inactive			
c1ccc(-c2cccc(-c3ccccc3)c2)cc1	inactive	inactive	inactive	inactive	61.8 µM (active) and 27.3 µM (active)	inactive	inactive	inactive	inactive	inactive	20.2 µM (active) and 8.94 µM (active)	28.6 µM (active) and 31.7 µM (active)	5.7 µM (active) and 5.64 µM (active)	inactive	inactive			
COC(=O)c1sccc1S(=O)(=O)NC(=O)Nc1nc(C)nc(OC)n1	inactive	inactive	inactive	inactive	inactive	inactive	inactive	inactive		inactive	81.3 µM (active)	inactive	inactive	inactive	inactive			
CCC(=O)O[C@H]1CC[C@H]2[C@@H]3CCC4=CC(=O)CC[C@]4(C)[C@H]3CC[C@]12C	inactive	inactive	inactive	inactive	inactive	inactive	inactive			inactive	17.8 µM (active) and inactive	25.2 µM (active) and 30.9 µM (active)	inactive	34.7 µM (active)	inactive	-2.06% (inactive)	inactive	inactive
CC(O)CCO (stereo not drawn)	inactive	inactive	inactive	inactive		inactive	inactive	inactive	inactive	32 µM (active) and inactive	inactive and 71 µM (active)	inactive	inactive	inactive	inactive			
CCN(CC)C(=O)/C(Cl)=C(\C)OP(=O)(OC)OC	inactive	inactive	inactive	inactive			inactive			inactive	inactive	inactive	inactive and 39.9 µM (active)	inactive	inactive	5.74% (inactive)	inactive	
O=C(O)CC[N+](=O)[O-]	inactive	inactive	inactive	inactive	inactive	inactive and 8.94 µM (active)	inactive and 28.3 µM (active)	inactive and 7.96 µM (active)	inactive	inactive	inactive		inactive	inactive	inactive			
O=C1C=CC(=O)C=C1	inactive	inactive		inactive	inactive	inactive	inactive	inactive		inactive	inactive	inactive	40.1 µM (active)	inactive	inactive			
Cc1cc(Cl)ccc1OCCCC(=O)O	inactive	inactive	inactive	inactive		inactive	inactive		inactive	inactive	82.8 µM (active) and inactive		inactive	inactive	inactive			
